The values below come from PubChem BioAssay.

Structures are written as SMILES. “And” between values parts separate entries of the source, which are not always exact repeats. Identical values can stand only once. Unmarked numbers belong to inactive results. For some of these results: Results with a measured potency or affinity are listed apart. The source made the active and inactive calls. Unless noted, no rule for the calls is given here.

The nature of assay [1]: antimalarial activity against Dd2 strain (AID 2302;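 active = growth inhibition above 50% at the single 2 µM test dose, taken to imply half-maximal potency below 2 µM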;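 also: 0% = DMSO untreated growth and 100% = chloroquine plus artemisinin killed control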). To be noted: P. falciparum Dd2 in RBCs, LDH growth readout, 72 h; at 2 µM; active compounds read high.
Assay [2] can be described thus: human hepatoma cell viability loss – ATP luminescence, cytotoxicity control for P. falciparum antimalarial project, primary screen (AID 2303;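 active = inhibition above 50%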;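 also: 0% = DMSO wells and 100% = digitonin-killed cells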). To be noted: HepG2 viability, 24-48 h, at 10 µM, active compounds read high.
The target in assay [3] is L-lactate dehydrogenase (Plasmodium falciparum (isolate CDC / Honduras)) (UniProt Q27743). In words: PfLDH activity inhibition – cell lysate, 3D7 strain, counter-screen for P. falciparum growth inhibition project (AID 2304).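 Also: 0% = vehicle and 100% = reference inhibitor.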 The following applies: P. falciparum 3D7 crude extract, LDH APAD/NBT absorbance; at 2 µM; active compounds read high. In general terms: Counterscreens check selectivity or assay interference.
Sequence of L-lactate dehydrogenase (Plasmodium falciparum (isolate CDC / Honduras)) (Q27743 whole entry, looked up): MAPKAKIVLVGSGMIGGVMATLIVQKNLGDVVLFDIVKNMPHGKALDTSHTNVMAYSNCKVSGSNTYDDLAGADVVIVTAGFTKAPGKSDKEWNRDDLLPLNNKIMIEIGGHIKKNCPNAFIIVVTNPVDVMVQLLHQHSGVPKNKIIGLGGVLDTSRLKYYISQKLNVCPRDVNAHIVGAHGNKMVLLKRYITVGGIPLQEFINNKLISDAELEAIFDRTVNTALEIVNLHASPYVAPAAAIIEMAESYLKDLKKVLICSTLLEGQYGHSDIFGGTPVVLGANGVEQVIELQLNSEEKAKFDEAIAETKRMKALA

Assay [4] in a line: inhibition of 3D7 malaria parasite growth – strain 3D7 (AID 2306).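 Also: 0% = DMSO wells and 100% = chloroquine plus artemisinin control wells.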 To be noted: P. falciparum 3D7 erythrocytic growth, LDH absorbance, 72 h; at 2 µM; active compounds read high.
For assay [5], the target named is Calcium-dependent protein kinase 1 (Plasmodium falciparum (isolate 3D7)) (UniProt P62344). Kind of assay: PfCDPK1 kinase inhibitors, biochemical, TCAMS library (AID 1159585; cut-off not given, nearly all actives have IC50 up to about 0.98 µM;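 also: inhibitors leave more ATP so luminescence rises with inhibition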). The following applies: recombinant PfCDPK1, Kinase-Glo ATP depletion luminescence. Background: Kinase-Glo reads ATP consumption through a luciferase reaction.
Sequence of Calcium-dependent protein kinase 1 (Plasmodium falciparum (isolate 3D7)) (P62344 whole entry, looked up): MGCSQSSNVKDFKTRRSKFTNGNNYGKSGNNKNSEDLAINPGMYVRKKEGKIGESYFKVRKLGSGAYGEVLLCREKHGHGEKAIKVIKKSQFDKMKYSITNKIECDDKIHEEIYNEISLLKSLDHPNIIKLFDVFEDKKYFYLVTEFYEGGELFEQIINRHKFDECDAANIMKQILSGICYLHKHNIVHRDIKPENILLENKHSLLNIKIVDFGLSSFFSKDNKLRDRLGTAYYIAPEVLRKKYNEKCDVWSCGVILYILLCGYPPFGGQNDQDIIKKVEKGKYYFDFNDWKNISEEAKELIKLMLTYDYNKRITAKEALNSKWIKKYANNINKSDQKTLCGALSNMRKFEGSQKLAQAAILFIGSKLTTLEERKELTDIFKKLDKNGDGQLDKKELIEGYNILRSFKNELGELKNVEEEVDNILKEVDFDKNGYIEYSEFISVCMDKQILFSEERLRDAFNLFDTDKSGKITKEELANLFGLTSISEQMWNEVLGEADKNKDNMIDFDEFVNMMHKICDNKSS
Assay [6] addresses Plasmodium falciparum protein kinase 6 (PK6, PF3D7_1337100) (UniProt Q8IDW1). Kind of assay: PfPK6 kinase inhibitors, biochemical, TCAMS library (AID 1159586). The following applies: recombinant PfPK6, Kinase-Glo ATP depletion luminescence.
The target of assay [7] is Protein kinase 7 (PK7), Plasmodium falciparum 3D7 (PF3D7_0213400) (UniProt Q7YTF7). In words: inhibition of Plasmodium PK7 catalytic activity – biochemical, TCAMS antimalarial set, Kinase-Glo luminescence (AID 1159587). The following applies: recombinant PfPK7, Kinase-Glo ATP depletion luminescence.
Sequence of Protein kinase 7 (PK7), Plasmodium falciparum 3D7 (PF3D7_0213400) (Q7YTF7 1-343): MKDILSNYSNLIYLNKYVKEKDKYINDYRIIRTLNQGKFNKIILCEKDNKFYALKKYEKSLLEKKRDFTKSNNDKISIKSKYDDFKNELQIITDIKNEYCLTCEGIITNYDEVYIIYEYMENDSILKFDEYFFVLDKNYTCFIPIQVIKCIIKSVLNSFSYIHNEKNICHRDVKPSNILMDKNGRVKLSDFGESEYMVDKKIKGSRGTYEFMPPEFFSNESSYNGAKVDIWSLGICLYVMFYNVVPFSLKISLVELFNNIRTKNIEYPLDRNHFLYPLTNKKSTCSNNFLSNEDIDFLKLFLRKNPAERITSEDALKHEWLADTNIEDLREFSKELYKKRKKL
Assay [8] concerns the target Calcium-dependent protein kinase 4 (Plasmodium falciparum (isolate 3D7)) (UniProt Q8IBS5). In words: PfCDPK4 kinase inhibitors, biochemical, TCAMS library (AID 1159588; cut-off not given, nearly all actives have IC50 up to about 0.91 µM). The following applies: recombinant PfCDPK4, Kinase-Glo ATP depletion luminescence.

Sequence of Plasmodium falciparum protein kinase 6 (PK6, PF3D7_1337100) (Q8IDW1 1-305): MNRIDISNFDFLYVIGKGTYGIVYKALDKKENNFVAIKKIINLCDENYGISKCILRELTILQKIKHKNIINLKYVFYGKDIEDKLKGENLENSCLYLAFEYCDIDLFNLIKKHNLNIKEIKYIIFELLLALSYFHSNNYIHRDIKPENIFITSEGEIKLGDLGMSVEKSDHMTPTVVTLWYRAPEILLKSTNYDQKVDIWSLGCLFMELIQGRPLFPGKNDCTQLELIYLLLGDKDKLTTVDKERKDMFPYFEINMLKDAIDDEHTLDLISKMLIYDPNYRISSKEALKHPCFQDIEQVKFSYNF
Sequence of Calcium-dependent protein kinase 4 (Plasmodium falciparum (isolate 3D7)) (Q8IBS5 whole entry, looked up): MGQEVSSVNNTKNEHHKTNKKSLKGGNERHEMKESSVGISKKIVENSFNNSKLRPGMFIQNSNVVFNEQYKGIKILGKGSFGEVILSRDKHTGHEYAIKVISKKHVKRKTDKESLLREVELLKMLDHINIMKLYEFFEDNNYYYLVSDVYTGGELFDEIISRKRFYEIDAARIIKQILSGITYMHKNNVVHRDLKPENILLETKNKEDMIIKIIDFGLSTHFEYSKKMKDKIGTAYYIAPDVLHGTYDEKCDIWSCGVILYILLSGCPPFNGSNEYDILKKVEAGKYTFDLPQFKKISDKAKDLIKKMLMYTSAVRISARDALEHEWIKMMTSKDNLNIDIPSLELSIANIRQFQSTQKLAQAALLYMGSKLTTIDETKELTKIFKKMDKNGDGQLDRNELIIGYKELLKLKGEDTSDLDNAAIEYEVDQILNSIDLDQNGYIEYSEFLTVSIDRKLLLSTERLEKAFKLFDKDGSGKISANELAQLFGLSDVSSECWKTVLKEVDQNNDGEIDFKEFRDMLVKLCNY

The inhibition is the change of the read-out against control, counted positive when it falls. Turning to `CC[C@H]1CN2CC[C@@H]1C[C@H]2[C@H](O)c1cc(N2CCOCC2)nc2ccc(OC)cc12`, the growth inhibition in assay [1] and in assay [4] was 99% (active) in each case. Besides, the inhibition was 10% in assay [2] and 3% in assay [3]. Moreover, the result in assay [5], in assay [6], in assay [7] and in assay [8] was inactive.
As to `CC[C@H]1CN2CC[C@H]1C[C@H]2[C@H](O)c1ccnc2ccc(C#N)cc12`, the growth inhibition was 55% (active) in assay [1] and 100% (active) in assay [4]. Besides, the inhibition is 0% in assay [2] and 5% in assay [3]. Besides, the result in assay [5], in assay [6], in assay [7] and in assay [8] was inactive.
For the compound `C=C[C@H]1CN2CC[C@H]1C[C@H]2[C@H](OS(=O)(=O)O)c1ccnc2ccccc12`, the growth inhibition is 15% in assay [1] and 99% (active) in assay [4]. Moreover, the inhibition is 8% in assay [2] and 5% in assay [3]. For the same compound, the result in assay [5], in assay [6], in assay [7] and in assay [8] was inactive.
Turning to `CC(Cc1ccc(NC(=O)[C@H](C)NCCc2cccc(Cl)c2)cc1)NCCc1cccc(Cl)c1` (some centres undefined), the growth inhibition in assay [1] was 54% (active); in assay [4], 100% (active). The inhibition in assay [2] was 99% (active); in assay [3] it was 2%. Moreover, the outcome in assay [5], in assay [6], in assay [7] and in assay [8] was inactive.
Regarding `CS(=O)(=O)Nc1ccc2[nH]cc(C3CCN(CC4CCC(NC(=O)/C=C/c5ccc(Cl)c(Cl)c5)CC4)CC3)c2c1` (centres undefined), the growth inhibition in assay [1] is 86% (active); in assay [4], 100% (active). Besides, the inhibition in assay [2] is 22%; in assay [3] it was -3%. Besides, the outcome in assay [5], in assay [6], in assay [7] and in assay [8] was inactive.
Turning to `COC(=O)c1ccc(CC(C)NCC(O)c2ccc(F)c(Cl)c2)cc1` (centres undefined), the growth inhibition is 78% (active) in assay [1] and 98% (active) in assay [4]. Further, the figures for the inhibition in assay [2] and in assay [3] were -4% and -7%, respectively. Moreover, the result in assay [5], in assay [6], in assay [7] and in assay [8] was inactive.
For the compound `C/C=C1\CN2CC[C@H]1C[C@H]2[C@H](O)c1ccnc2ccc(O)cc12`, the growth inhibition in assay [1] is -1%; in assay [4] it was 98% (active). Moreover, the results for the inhibition in assay [2] and in assay [3] were -15% and -3%, respectively. Besides, the result in assay [5], in assay [6], in assay [7] and in assay [8] was inactive.
With `N=c1c2c(n(Cc3ccc(Cl)cc3Cl)c3c1CCC3)CCCC2`, the values for the growth inhibition in assay [1] and in assay [4] were 73% (active) and 94% (active), respectively. Also, the inhibition is -5% in assay [2] and 3% in assay [3]. In addition, the result in assay [5], in assay [6], in assay [7] and in assay [8] was inactive.
Consider `O=c1c2ccccc2nc(C=Cc2ccc([N+](=O)[O-])cc2)n1-c1ccccn1`, for which the growth inhibition in assay [1] was 96% (active); in assay [4], 98% (active). In addition, the inhibition in assay [2] was 5%; in assay [3] it was -1%. The result in assay [5], in assay [6], in assay [7] and in assay [8] was inactive.
`O=C(/C=C/c1cc(C(F)(F)F)ccc1F)N1CCC(CN2CCC(c3c[nH]c4ccccc34)CC2)CC1`: the growth inhibition in assay [1] is 14%; in assay [4], 96% (active). For the same compound, the inhibition in assay [2] was 22%; in assay [3], -1%. Further, the result in assay [5], in assay [6], in assay [7] and in assay [8] was inactive.
As for `CCCCCCC(C)c1cc(O)c2c(c1)OC(C)(C)c1ccncc1-2` (centres undefined), the figures for the growth inhibition in assay [1] and in assay [4] were 61% (active) and 100% (active), respectively. Also, the values for the inhibition in assay [2] and in assay [3] were -3% and -4%, respectively. Also, the outcome in assay [5], in assay [6], in assay [7] and in assay [8] was inactive.
As to `Oc1cccc(C2CCCN(CCc3c[nH]c4ccccc34)C2)c1` (centres undefined), the growth inhibition in assay [1] is 40%; in assay [4], 93% (active). In addition, the figures for the inhibition in assay [2] and in assay [3] were 0% and 2%, respectively. The result in assay [5], in assay [6], in assay [7] and in assay [8] was inactive.
For the compound `COc1cc(/C=C/C(=O)NC2CCC(CN3CCC(c4c[nH]c5ccccc45)CC3)CC2)ccc1O` (centres undefined), the growth inhibition in assay [1] was 45% and 44%; in assay [4], 98% (active) and 99% (active). Besides, the inhibition was 11% and 19% in assay [2]; -8% and -2% in assay [3]. Moreover, the result in assay [5], in assay [6], in assay [7] and in assay [8] was inactive.
For the compound `Cc1cc(O)cc2c(C3CCN(CC4CCN(C(=O)/C=C/c5ccc(Cl)c(Cl)c5)CC4)CC3)c[nH]c12`, the growth inhibition is 100% (active) in assay [1] and 101% (active) in assay [4]. Also, the inhibition in assay [2] is 33%; in assay [3], 3%. The result in assay [5], in assay [6], in assay [7] and in assay [8] was inactive.
As for `Cc1[nH]c2ccccc2c1C1=CCN(CCCCCNC(=O)/C=C/c2ccc(Cl)c(Cl)c2)CC1`, the figures for the growth inhibition in assay [1] and in assay [4] were 89% (active) and 97% (active), respectively. Further, the inhibition in assay [2] was 28%; in assay [3], -1%. The outcome in assay [5], in assay [6], in assay [7] and in assay [8] was inactive.
Regarding `O=C(/C=C/c1ccc(Cl)c(Cl)c1)N1CCC(CN2CC[C@H](c3c[nH]c4ccccc34)[C@@H](O)C2)CC1`, the growth inhibition is 14% in assay [1] and 99% (active) in assay [4]. The figures for the inhibition in assay [2] and in assay [3] were 37% and -7%, respectively. Besides, the result in assay [5], in assay [6], in assay [7] and in assay [8] was inactive.
Take `COc1cc(C=CC(=O)NC2CCC(CN3CCC(c4c[nH]c5ccccc45)CC3)CC2)cc(OC)c1` (centres undefined): the growth inhibition in assay [1] was 90% (active); in assay [4], 101% (active). Further, the inhibition in assay [2] was 38%; in assay [3], -9%. Also, the outcome in assay [5], in assay [6], in assay [7] and in assay [8] was inactive.
`Cc1ccc2c(C3=CCN(CCCCC4(C)C(=O)Nc5ccccc54)CC3)c(C)[nH]c2c1` (centres undefined): the growth inhibition is 91% (active) in assay [1] and 95% (active) in assay [4]. Also, the inhibition in assay [2] is 9%; in assay [3], -3%. Also, the result in assay [5], in assay [6], in assay [7] and in assay [8] was inactive.
As to `COc1cccc(C(=O)C2CC2CN2CC=C(c3c[nH]c4ccc(OC)nc34)CC2)c1` (centres undefined), the values for the growth inhibition in assay [1] and in assay [4] were 89% (active) and 94% (active), respectively. Besides, the inhibition in assay [2] is 8%; in assay [3], -2%. Besides, the outcome in assay [5], in assay [6], in assay [7] and in assay [8] was inactive.
As for `COC(=O)c1ccc(CC(C)NCC(O)c2cccc(OC(F)(F)F)c2)cc1` (centres undefined), the growth inhibition was 67% (active) in assay [1] and 98% (active) in assay [4]. The inhibition in assay [2] was 2%; in assay [3], -2%. Also, the outcome in assay [5], in assay [6], in assay [7] and in assay [8] was inactive.
For the compound `CC(Cc1ccc(-c2nc3ccccc3[nH]2)cc1)NCC(O)c1cccc(C(F)(F)F)c1` (centres undefined), the results for the growth inhibition in assay [1] and in assay [4] were 90% (active) and 97% (active), respectively. For the same compound, the figures for the inhibition in assay [2] and in assay [3] were 33% and 4%, respectively. Besides, the result in assay [5], in assay [6], in assay [7] and in assay [8] was inactive.
With `CCC1CN2CCc3cc(OC)c(OC)cc3C2CC1CC1NCCc2c1[nH]c1ccc(O)cc21` (centres undefined), the growth inhibition was 100% (active) in assay [1] and 99% (active) in assay [4]. The inhibition is 45% in assay [2] and -7% in assay [3]. The outcome in assay [5], in assay [6], in assay [7] and in assay [8] was inactive.
For the compound `O=C(/C=C/c1ccc(Cl)c(Cl)c1)Nc1cccc(CN2CCC(c3c[nH]c4ccc(O)cc34)CC2)c1`, the growth inhibition in assay [1] is 90% (active); in assay [4] it was 101% (active). Moreover, the inhibition in assay [2] is 11%; in assay [3], 0%. The outcome in assay [5], in assay [6], in assay [7] and in assay [8] was inactive.
